An excerpt weighted towards active compounds, which were near 1.7% of everything screened.
FGF22 binding: FGF22 (human) thermal shift binding; Q9HCT0; recombinant FGF22 thermal shift, SYPRO orange fluorescence; percent of sucrose octasulfate shift, DMSO zero; 340,000 compounds, 1.5% hits; activity (Tm shift, normalised), % at 9.99 µM;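 active = mean Tm shift, scaled 0 neutral to 100 positive control, at about 1.3% or above, every replicate too, limit read from the data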
Target sequence (Q9HCT0 whole entry, looked up): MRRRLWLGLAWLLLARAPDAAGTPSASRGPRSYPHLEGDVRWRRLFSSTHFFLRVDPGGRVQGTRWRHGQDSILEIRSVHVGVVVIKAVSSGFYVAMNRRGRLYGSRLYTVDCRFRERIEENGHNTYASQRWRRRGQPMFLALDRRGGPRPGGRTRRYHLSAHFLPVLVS
Vif imaging: blocks HIV Vif function; AID 602346; inhibition, % at 7.49 µM; HEK293T cells, Vif self-association by quenched fluorescence, imaging, 24 h; 340,000 compounds, 0.35% hits; in the data active = inhibition above about 50%, passing the limit was not always enough
F508del corr: correctors of CFTR F508del function in bronchial epithelial cells; activity (quench increase), % at 7.58 µM; 350,000 compounds, 0.36% hits; CFBE cells, YFP halide quenching; stimulated with forskolin plus potentiator P3; % fluorescence drop versus neutral controls;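 active = mean added fluorescence quench of at least 8% versus neutral control, with both replicates also reaching 8%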;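 note: cells transiently co-express mutant CFTR-F508del with the halide-sensitive YFP; corrector assay measuring rescue of mutant channel to the surface after 24 h compound exposure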
* = called active by the depositor; . = no result shown; ! = a repeat was not active.

SMILES	FGF22 binding	Vif imaging	F508del corr
COc1ccc(C#Cc2ccc([C@H]3[C@@H](CO)N4CCCCN(C(=O)Cc5ccncc5)C[C@@H]34)cc2)cc1	0.4	.	-0.5
CSc1ncc(CN2CCCC(C(=O)c3sccc3C)C2)cn1 (stereo not given)	-0.1	-0.1	-0.3
COc1ccc2cc(C(=O)C3CCCN(C4CCOCC4)C3)ccc2c1 (stereo not given)	0.0	-3.3	-0.6
O=C(O)[C@@H]1[C@@H](CO)[C@@H]2Cn3c(ccc(-c4ccccc4)c3=O)[C@H]1N2CC1CCCCC1	0.0	.	0.1
COc1ccc(N2C(=O)C(=O)N(c3ccc(OC)cc3)P2(=O)N(CCCl)CCCl)cc1	43.1*	2.5	7.6
Cc1ccc(-n2c(O)c(C=Nc3ccc(S(N)(=O)=O)cc3)c(=O)[nH]c2=O)cc1	43.0*	25.1	-5.4
CC(Cc1ccc(O)cc1)NCC(O)c1cc(O)cc(O)c1 (stereo not given)	0.0	89.7*	0.5
COc1cc([C@@H]2c3cc4c(cc3[C@@H](OC)[C@H]3COC(=O)[C@H]23)OCO4)cc(OC)c1O	-0.7	.	9.3*
N#CC(C#N)=Cc1ccc(N2CCOCC2)cc1	-0.2	-2.5	-2.8
COC(=O)[C@H]1[C@H](CO)[C@H]2Cn3c(ccc(-c4ccccc4)c3=O)[C@@H]1N2CC1CCOCC1	0.0	.	0.3
C[C@@H]1CN([C@H](C)CO)C(=O)CCCn2nncc2CO[C@H]1CN(C)C(=O)Oc1ccc2ccccc2c1	43.0*!	0.2	-5.4
O=C(NN=Cc1ccc(N(CCCl)CCCl)cc1)C(=O)c1c[nH]c2ccccc12	-0.2	0.9	.
COc1ccc(C(=O)C2CCCN(Cc3cnc(C)s3)C2)c(OC)c1 (stereo not given)	-0.1	-1.6	-2.3
CSc1ccc(C(=O)C2CCCN(Cc3cnc(SC)nc3)C2)cc1 (stereo not given)	43.9*	-6.4	3.1
NS(=O)(=O)c1ccc(N=Cc2c(O)n(-c3ccccc3)c(=O)[nH]c2=O)cc1	0.1	1.3	1.4
COc1ccc2c(c1)C(c1ccc(N(CCCl)CCCl)cc1)=NCC2	0.0	-7.5	0.3
C[C@@H]1CN([C@@H](C)CO)C(=O)CCCn2nncc2CO[C@@H]1CN(C)C(=O)Oc1ccc2ccccc2c1	0.0	-0.8	-0.5
CC[C@H]1CN2CCC1C[C@H]2[C@H](O)c1ccnc2ccc(OC)cc12 (stereo not given in full)	-0.1	2.0	9.8*
O=C(Cc1ccccn1)N1CCCCN2[C@H](CO)[C@H](c3ccc(C#Cc4ccccc4)cc3)[C@@H]2C1	0.4	.	-2.3
OC1/C(=C/c2ccc(Cl)cc2Cl)N2CCC1CC2 (stereo not given)	-0.2	-3.5	-0.6
C[C@H](Cc1ccc(OCC(=O)O)cc1)NC[C@H](O)c1cccc(Cl)c1	-0.1	.	0.4
CCC(=O)N1[C@@H]2c3ccc(-c4cccc(F)c4)c(=O)n3C[C@H]1[C@H](CO)[C@H]2C(=O)OC	0.2	.	-1.3
Cc1cccc(C(O)(C(=O)NNC(=O)CN2CCN(C)CC2)c2cccc(C)c2)c1	0.0	-14.7	1.0
CC[C@H]1CN2CCC1C[C@@H]2[C@@H](O)c1ccnc2ccc(OC)cc12 (stereo not given in full)	-0.2	-2.1	2.5
COc1c(C)cc(C(=O)C2CCCN(Cc3cccc(C)n3)C2)cc1C (stereo not given)	43.5*	9.6	1.5
SMILES	FGF22 binding	Vif imaging	F508del corr
COC(=O)[C@@H]1[C@@H](CO)[C@@H]2Cn3c(ccc(C4=CCCC4)c3=O)[C@H]1N2C(=O)CC1CC1	-0.2	.	-0.5
C[C@@H]1CN([C@H](C)CO)C(=O)c2c(c3ccccc3n2C)-c2ccccc2CO[C@@H]1CN(C)C(=O)Oc1ccccc1	-0.3	.	0.8
Cc1cccc(S(=O)(=O)N2[C@@H]3Cn4c(ccc(-c5cccc(F)c5)c4=O)[C@H]2[C@@H](C(=O)O)[C@@H]3CO)c1	.	.	-0.2
O=C(Cc1cccnc1)N1CCCCN2[C@@H](CO)[C@@H](c3ccc(C#CC4(O)CCCC4)cc3)[C@@H]2C1	-0.5	.	1.1
Cc1ccsc1C(=O)C1CCCN(Cc2cnc(N3CCCC3)s2)C1 (stereo not given)	43.8*	-2.9	-0.6
COc1cc(C(O)CNC(C)C)cc(F)c1OC (stereo not given)	0.2	55.2*	0.0
OC1/C(=C/c2ccc(F)cc2)N2CCC1CC2 (stereo not given)	43.4*	-5.7	1.9
Cc1cccc(CN2CCCC(C(=O)c3cccc(OC(C)C)c3)C2)n1 (stereo not given)	.	0.8	.
O=C(O)[C@H]1[C@H](CO)[C@H]2Cn3c(ccc(-c4ccncc4)c3=O)[C@@H]1N2C(=O)C1CCCC1	.	.	-2.5
C[C@@H]1O[C@@H](O[C@H]2C[C@@H](O)[C@]3(CO)[C@H]4[C@H](O)C[C@]5(C)[C@@H](C6COC(=O)C6)CC[C@]5(O)[C@@H]4CC[C@]3(O)C2)[C@H](O)[C@H](O)[C@H]1O (stereo not given in full)	-0.2	-9.5	-1.6
COc1cccc(C(=O)C2CCCN(Cc3cccc(C)n3)C2)c1 (stereo not given)	44.2*	1.8	-0.8
Cc1ccc(C(O)(C(=O)NNC(=O)CN2CCN(C)CC2)c2ccc(C)cc2)cc1	44.3*	0.5	-3.4
C[C@H]1CN([C@@H](C)CO)C(=O)CCCn2nncc2CO[C@@H]1CN(C)C(=O)Oc1ccc2ccccc2c1	0.0	.	-1.0
COc1cc(C(O)CN)ccc1O (stereo not given)	-0.1	-5.7	-0.9
COc1ccc(C(O)(c2cncnc2)C2CC2)cc1 (stereo not given)	-0.2	.	0.1
CC=Cc1ccc2n(c1=O)C[C@@H]1[C@@H](CO)[C@H](C(=O)OC)[C@H]2N1C(=O)CC (mixture of isomers)	0.2	.	.
CC1OC(OC2CC(O)C3(CO)C4C(O)CC5(C)C(C6=CC(=O)OC6)CCC5(O)C4CCC3(O)C2)C(O)C(O)C1O (stereo not given)	-0.2	-26.1	14.9*
N#C/C(=C\c1ccc(O)cc1)C(=O)O (tested in a mixture with another compound)	0.2	-3.7	11.1*
CCCC#Cc1ccc([C@H]2[C@@H](CO)N3CCCCN(C(=O)Cc4ccccn4)C[C@@H]23)cc1	-0.2	.	-2.0
O=C(NN=Cc1ccc(N(CCCl)CCCl)cc1)c1cc(=O)[nH]c(=O)[nH]1	44.4*	3.1	1.7
COc1c(C)cc(C(=O)C2CCCN(Cc3cccc(O)c3)C2)cc1C (stereo not given)	-0.2	-3.2	2.7
COc1cc2c(cc1C=O)OCO2	0.1	.	-2.5
COc1c(C)cc(C(=O)C2CCCN(C3CCOCC3)C2)cc1C (stereo not given)	43.1*	2.0	-1.7
O=C(Cc1ccccc1)N1CC2(C1)[C@H](c1ccccc1)[C@@H](CO)N2Cc1cccc(Cl)c1	-0.1	.	2.6
COc1ccc(C(=O)C2CCCN(Cc3ccccn3)C2)c(OC)c1 (stereo not given)	43.0*	-5.4	-1.7
CSc1ncc(CN2CCCC(C(=O)c3ccccc3SC)C2)cn1 (stereo not given)	0.0	-9.8	1.0

Compound activity deposited in PubChem by Broad Institute.
